# In the library only some 3.5% were active in any assay of this set; here they are far more common.
# MITF primary = human MITF inhibition, primary screen; AlphaScreen MITF homodimerization, bead proximity signal; inhibition, % at 2.6 µM; AID 1259374; O75030; 650,000 tested, 0.91% active; in the data active means inhibition above about 50%;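 further: 0% = vehicle wells with protein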
# Target sequence (O75030 whole entry, looked up): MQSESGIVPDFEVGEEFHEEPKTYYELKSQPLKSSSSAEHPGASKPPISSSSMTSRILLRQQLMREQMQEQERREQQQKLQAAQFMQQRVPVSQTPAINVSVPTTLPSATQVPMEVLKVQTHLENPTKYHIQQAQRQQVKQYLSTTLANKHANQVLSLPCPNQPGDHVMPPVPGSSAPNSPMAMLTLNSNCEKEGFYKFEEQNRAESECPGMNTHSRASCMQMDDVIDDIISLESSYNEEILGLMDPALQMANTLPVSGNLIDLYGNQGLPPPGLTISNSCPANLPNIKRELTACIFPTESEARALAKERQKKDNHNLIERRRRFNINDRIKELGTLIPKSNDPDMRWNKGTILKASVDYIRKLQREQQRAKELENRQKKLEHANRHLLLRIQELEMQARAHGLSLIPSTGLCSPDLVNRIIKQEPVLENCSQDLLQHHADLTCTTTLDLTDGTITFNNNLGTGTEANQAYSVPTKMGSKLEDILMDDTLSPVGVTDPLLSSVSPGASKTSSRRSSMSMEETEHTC
# TEAD-YAP inh = TEAD-YAP interaction inhibition; HEK-TIYL cells, TEAD-Gal4/YAP UAS-luciferase luminescence; inhibition, % at 9.12 µM; 640,000 tested, 1.4% active; AID 1259422; in the data active means inhibition above about 32%;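 further: 0% = median of test compound wells and 100% = reference inhibitor wells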
# GPR151 activ = human GPR151 activation; activation, % at 11.2 µM; PathHunter beta-arrestin GPR151 cells, luminescence; 650,000 tested, 1% active; in the data active means activation above about 4.9%;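 further: 0% = median of compound wells and 100% = cells with positive control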
# FBW7 activator = activators of human E3 ligase FBW7 | Q969H0 | AlphaScreen FBW7–phospho-cyclin E peptide binding, activator screen | normalized activity (activation), % at 26.1 µM | 650,000 tested, 0.13% active; in the data active means normalized activity above about 1.9%;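 further: purified mutant Fbw7 with reduced substrate affinity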
# * marks the source's active call; other numbers are inactive results.
SMILES,MITF primary,TEAD-YAP inh,GPR151 activ,FBW7 activator
CN(C1=C(NCCO)C(=O)c2ccccc2C1=O)c1ccccc1,24,3,0,0
Nc1ncc(-c2cccc(F)c2)nc1NCc1ccncc1,12,-8,-2,1.9*
Cc1cc(=O)[nH]c(N/N=C/c2cc(Br)cc(Br)c2O)n1,6,4,0,0
CC(C)(C)c1ccc(C(=O)Nc2sc3c(c2C(=O)O)CCC3)cc1,-1,89*,0,0
CS(=O)(=O)C1=NSC2=NC(=O)/C(=C\c3ccc(SCc4ccco4)o3)C(=N)N21,72*,1,0,-1
CCNC(=O)N1CCCC(c2nnc(-c3ccccc3F)s2)C1 (centres undefined),-5,38*,-5,0
COCCNc1nccn2c(-c3ccoc3)cnc12,7,-4,-1,2.1*
CCOc1ccc(N/C=C/C(=O)c2ccco2)c([N+](=O)[O-])c1,-4,-42,-1,0
N#C/C(=C\c1ccc(Cl)c([N+](=O)[O-])c1)c1nn(CCO)c(N)c1C#N,8,1,0,0
Brc1ccccc1-c1nc2c3c4c(sc3ncn2n1)CCCC4,-3,5,0,0
Cc1ncn(-c2ccc(Nc3ncc4cccc(-n5ccnc5)c4n3)cc2)n1,5,38*,0,5.7*
c1ccc(-n2cnc3c(NCc4nc5ccccc5[nH]4)nc(Nc4ccccn4)nc32)cc1,-3,53*,-1,0
CC(C)[C@@H](CO)Nc1ccc2ncc(-c3cccc(N(C)C)c3)n2n1,11,4,0,0
COCCn1c(C)cc(C(=O)COC(=O)c2ccccc2Nc2ccccc2)c1C,13,75*,-1,0
c1ccc(Oc2nc(NCCN3CCOCC3)c3ncn(-c4ccccc4)c3n2)cc1,20,34*,1,0
Cc1sc2ncnc(Nc3ccc(Cl)cc3)c2c1C,-3,-1,1,0
CCN(c1ccccc1)S(=O)(=O)c1ccc(C(=O)Nc2ccc(C(C)=O)cc2)cc1,8,7,3,2.3*
CNC(=O)COc1ccc(S(=O)(=O)NCC(C)C)cc1C,19,0,-2,1
Cc1cc(-c2cncnc2C2CCCN(CC(=O)N3CCCC3)C2)on1 (centres undefined),45,6,-1,0
O=S(=O)(c1ccc2oc3ccccc3c2c1)N1CCCc2ccccc21,-4,59*,-1,0
O=C(Nc1nc2ccccc2[nH]1)c1ccccc1F,3,89*,-9,0
O=C(NCCOc1ccc(Cl)cc1)c1ccco1,18,-5,0,2.3*
COC(=O)C1=CN(Cc2ccc(OC)cc2)C=C(C(=O)OC)C1c1ccc(OC)c(OCc2ccccc2)c1,-3,50*,-1,0
Brc1ccc(C2N(c3ccccc3)CCN2c2ccccc2)s1,0,-17,0,0
COc1ccc2c(c1)OCC(Cc1ccc(OC)c(OC)c1)C2=O (centres undefined),-1,48*,1,1
SMILES,MITF primary,TEAD-YAP inh,GPR151 activ,FBW7 activator
Cc1ccc(C(=O)Nc2cc(C)c(O)cc2C)cc1,4,65*,-1,0
O=C(CSc1nnc2sc3ccccc3n12)NCc1ccccc1,8,46*,1,0
N#CC(C#N)C(C#N)(C#N)C1CCCC1=O (centres undefined),78*,7,-1,-1
COc1ccc(CCNc2cc(C)nc(Oc3ccccc3)n2)cc1,19,35*,3,0
Cc1ccc(Cc2c(C)nc3c(C(=O)NCc4cccnc4)cnn3c2C)cc1,2,49*,1,0
CCCc1ncc(CN2CCC(C(=O)Nc3cccc(-c4cccc(OC)c4)c3)CC2)cn1,1,8,0,0
Cc1ccccc1C(=O)Nc1ccc(C(=O)OC(C)C)cc1,1,-25,-1,0
O=C(Nc1cc(-c2ccncc2)ccc1OCCN1CCCC1)C1COc2ccc(F)cc2C1 (centres undefined),3,-5,-1,0
Cc1ccc(NC(=O)CN(C)c2nc(CN3CCCC3)nc3sc(C)c(C)c23)cc1,-2,8,-1,0
O=C1CCCC2=C1C(c1cccs1)c1c(n[nH]c1-c1ccc([N+](=O)[O-])cc1)N2 (centres undefined),-1,42*,0,0
O=c1c(CN2CCN(c3cccc(Cl)c3)CC2)coc2ccccc12,53*,43*,0,0
CCN(CC)CCN(C)Cc1ccc(SC)cc1,37,-1,0,0
Cc1ccc(N2CCN(S(=O)(=O)c3ccc4c(c3)NC(=O)CC(=O)N4)CC2C)cc1 (centres undefined),0,2,0,0
Fc1ccc(CCn2c(C3COc4ccccc4O3)nc3ncc(-c4ccncc4)cc32)cc1 (centres undefined),2,51*,2,0
